# Reference: PubChem BioAssay
# Calls of active or inactive are those of the source.
# Tests used:
# [1] = optical density shifts of acrAB sulA E. coli – strain DRC41, OD650, 48 h, E. coli filamentation inducer project, primary screen (AID 1152); details: higher = more signal, called active from +8 up or from −8 down;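 further: E. coli MC1000 strain DRC41 lacking acrAB efflux pump and sulA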
# [2] = probe aLefty1 binding on compound microarray – biochemical, small-molecule microarray, 635/667 nm fluorescence, primary screen (AID 1153); details: higher = more signal;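 further: score merges spot fluorescence with signal-to-noise ratio from the scanned slide images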
# [3] = plasmodial surface anion channel blockers, osmotic lysis – cell-based, P. falciparum Indochina, OD700, 1 h, primary screen (AID 1154); details: P. falciparum Indochina infected RBC osmotic lysis, higher = more signal, called active from +8 up or from −8 down
# [4] = plasmodial surface anion channel blockers, osmotic lysis – cell-based, P. falciparum Indochina, OD700, 2 h, primary screen (AID 1155);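 further: lysis reports solute entry through the parasite surface anion channel PSAC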; details: P. falciparum Indochina infected erythrocytes, higher = more signal, called active from +8 up or from −8 down
# [5] = changes in parasitized red cell lysis, either direction – P. falciparum Indochina, OD700, 3 h, PSAC antagonist project, primary screen (AID 1156); details: P. falciparum-infected erythrocytes, osmotic lysis, higher = more signal, called active from +8 up or from −8 down
# [6] = plasmodial surface anion channel blockers, osmotic lysis – cell-based, P. falciparum Indochina, OD700, 18 h, primary screen (AID 1157); details: P. falciparum Indochina infected erythrocytes, osmotic lysis OD700, 18 h; higher = more signal, called active from +8 up or from −8 down
# [7] = S6 kinase pathway phospho-S6 level changes – cell-based, A549, cytoblot, luminescence, serum-stimulated, primary screen (AID 1158); details: 5 h, higher = more signal;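 further: serum-stimulated A549 lung adenocarcinoma cells; signal is phosphorylated S6 detected by cytoblot immunostaining with HRP secondary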
# [8] = target: NADPH oxidase 2 (Homo sapiens) (UniProt P04839); assay: compounds shifting NOX2 Amplex Red fluorescence – cell-based, HEK293-NOX2, PMA-stimulated, NOX inhibitor project, primary screen (AID 1159); details: 45 min, higher = more signal, called active from +8 up or from −8 down; further: test concentration not given here
# Chain of NADPH oxidase 2 (Homo sapiens) (P04839 whole entry, looked up): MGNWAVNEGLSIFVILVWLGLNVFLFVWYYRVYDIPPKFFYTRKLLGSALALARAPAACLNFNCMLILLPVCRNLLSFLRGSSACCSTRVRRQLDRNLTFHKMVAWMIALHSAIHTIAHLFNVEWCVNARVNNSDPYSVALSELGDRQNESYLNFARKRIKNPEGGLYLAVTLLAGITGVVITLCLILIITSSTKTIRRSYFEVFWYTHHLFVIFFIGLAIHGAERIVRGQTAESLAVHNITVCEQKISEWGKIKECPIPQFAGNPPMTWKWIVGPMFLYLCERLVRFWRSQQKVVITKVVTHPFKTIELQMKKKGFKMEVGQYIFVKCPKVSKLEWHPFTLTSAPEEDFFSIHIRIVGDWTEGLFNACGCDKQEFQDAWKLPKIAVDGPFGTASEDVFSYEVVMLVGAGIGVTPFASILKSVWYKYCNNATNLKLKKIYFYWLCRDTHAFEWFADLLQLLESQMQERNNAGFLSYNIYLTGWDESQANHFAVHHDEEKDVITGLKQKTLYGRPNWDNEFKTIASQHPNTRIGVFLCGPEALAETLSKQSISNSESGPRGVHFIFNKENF
# [9] = target: NADPH oxidase 4 (Homo sapiens) (UniProt Q9NPH5); assay: compounds shifting NOX4 Amplex Red fluorescence – cell-based, HEK293-NOX4, tetracycline-induced, NOX inhibitor project, primary screen (AID 1160); details: HEK293-NOX4, Amplex Red H2O2 fluorescence, 45 min; higher = more signal, called active from +8 up or from −8 down
# Chain of NADPH oxidase 4 (Homo sapiens) (Q9NPH5 whole entry, looked up): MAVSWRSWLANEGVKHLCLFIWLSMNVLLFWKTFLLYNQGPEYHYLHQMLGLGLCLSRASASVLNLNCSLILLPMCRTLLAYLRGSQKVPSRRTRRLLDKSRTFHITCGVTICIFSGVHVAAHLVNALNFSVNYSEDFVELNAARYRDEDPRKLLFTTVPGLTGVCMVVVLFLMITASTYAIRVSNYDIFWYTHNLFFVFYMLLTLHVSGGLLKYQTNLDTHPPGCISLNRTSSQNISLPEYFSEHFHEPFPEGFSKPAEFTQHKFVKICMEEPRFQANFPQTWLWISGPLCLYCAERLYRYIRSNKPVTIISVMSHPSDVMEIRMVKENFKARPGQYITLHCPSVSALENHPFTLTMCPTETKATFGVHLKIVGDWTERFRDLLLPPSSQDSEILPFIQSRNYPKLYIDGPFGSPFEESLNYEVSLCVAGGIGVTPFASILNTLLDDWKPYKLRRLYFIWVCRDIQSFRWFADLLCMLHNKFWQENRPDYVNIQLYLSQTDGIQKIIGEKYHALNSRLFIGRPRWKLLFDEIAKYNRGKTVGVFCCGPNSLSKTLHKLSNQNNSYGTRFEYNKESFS
# [10] = target: NADPH oxidase 5 (Homo sapiens) (UniProt Q96PH1); assay: compounds shifting NOX5 Amplex Red fluorescence – cell-based, HEK293-NOX5, NOX inhibitor project, primary screen (AID 1161); details: HEK293-NOX5, ionomycin, 45 min, higher = more signal
# Chain of NADPH oxidase 5 (Homo sapiens) (Q96PH1 whole entry, looked up): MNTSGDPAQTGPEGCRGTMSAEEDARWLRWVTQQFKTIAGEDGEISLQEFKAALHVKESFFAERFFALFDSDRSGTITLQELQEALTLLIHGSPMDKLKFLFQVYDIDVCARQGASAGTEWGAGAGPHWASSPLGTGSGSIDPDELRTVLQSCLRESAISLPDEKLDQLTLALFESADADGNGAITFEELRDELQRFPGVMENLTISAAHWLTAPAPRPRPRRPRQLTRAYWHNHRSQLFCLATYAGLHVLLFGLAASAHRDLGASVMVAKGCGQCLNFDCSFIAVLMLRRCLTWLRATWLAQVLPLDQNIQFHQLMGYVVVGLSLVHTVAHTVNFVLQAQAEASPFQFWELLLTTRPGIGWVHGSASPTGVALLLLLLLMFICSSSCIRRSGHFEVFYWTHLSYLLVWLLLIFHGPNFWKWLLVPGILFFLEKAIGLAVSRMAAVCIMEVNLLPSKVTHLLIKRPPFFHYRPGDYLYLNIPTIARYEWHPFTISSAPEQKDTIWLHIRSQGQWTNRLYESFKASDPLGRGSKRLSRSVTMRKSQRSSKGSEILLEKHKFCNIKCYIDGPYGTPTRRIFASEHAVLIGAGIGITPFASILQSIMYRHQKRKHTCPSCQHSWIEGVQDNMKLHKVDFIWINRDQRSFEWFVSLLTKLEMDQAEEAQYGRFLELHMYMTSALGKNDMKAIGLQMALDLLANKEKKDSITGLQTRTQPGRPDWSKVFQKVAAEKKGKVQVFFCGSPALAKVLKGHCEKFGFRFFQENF
# [11] = compound effects on lung adenocarcinoma cell viability – A549, calcein-AM fluorescence, 48 h, basal, profiling panel (AID 1162); details: higher = more signal; further: test concentration not given here
# [12] = compound effects on differentiated 3T3-L1 adipocyte viability – cell-based, 3T3-L1 adipocytes, calcein-AM fluorescence, 48 h, basal, profiling panel (AID 1163); details: 3T3-L1 adipocytes viability, higher = more signal; further: test concentration not given here
# [13] = compound effects on hepatocellular carcinoma cell viability – HepG2, calcein-AM fluorescence, 48 h, basal, profiling panel (AID 1164); details: higher = more signal; further: test concentration not given here
# [14] = compound effects on multiple myeloma cell viability – MM1S, calcein-AM fluorescence, 48 h, basal, profiling panel (AID 1165); details: higher = more signal;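 further: viability of MM1S multiple myeloma cells under basal unstimulated conditions; test concentration not given here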
# [15] = calcein-AM signal in unstimulated myeloma cells – cell-based, calcein-AM fluorescence, 48 h, PK04 Diversity Set, profiling panel (AID 1166); details: RPMI8226 myeloma viability, higher = more signal;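 further: cells grown under basal conditions without added stimulus; test concentration not given here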
# [16] = JC-1 mitochondrial signal, unstimulated HepG2 cells – cell-based, JC-1 fluorescence, 24 h, 100 nL compound, profiling panel (AID 1167); details: HepG2 mitochondrial potential, higher = more signal; further: test concentration not given here
# [17] = JC-1 mitochondrial signal, unstimulated adipocytes – cell-based, JC-1 fluorescence, 3T3-L1 adipocytes, 24 h, 100 nL compound, profiling panel (AID 1168); details: JC-1 mitochondrial fluorescence, higher = more signal, called active from +8 up or from −8 down; further: test concentration not given here
# [18] = JC-1 mitochondrial signal, unstimulated myeloma cells – cell-based, JC-1 fluorescence, RPMI8226, 24 h, 100 nL compound, profiling panel (AID 1169); details: JC-1 mitochondrial potential fluorescence, higher = more signal; further: test concentration not given here
# [19] = JC-1 mitochondrial signal, unstimulated MM1S myeloma – cell-based, JC-1 fluorescence, 24 h, 100 nL compound, profiling panel (AID 1170); details: MM1S mitochondrial potential, higher = more signal; further: test concentration not given here
# [20] = resazurin metabolic signal in A549 cells – cell-based, resazurin fluorescence, 24 h, PK04 Diversity Set, profiling panel (AID 1171); details: A549 viability, higher = more signal, called active from +8 up or from −8 down; further: test concentration not given here
Compound,z-score [1],composite z-score [2],z-score [3],z-score [4],z-score [5],z-score [6],z-score [7],z-score [8],z-score [9],z-score [10],z-score [11],z-score [12],z-score [13],z-score [14],z-score [15],z-score [16],z-score [17],z-score [18],z-score [19],z-score [20]
[N-]=[N+]=NCc1ccccc1[C@H]1OC(c2ccc(OCCCO)cc2)=N[C@@]1(Cc1ccccc1)C(=O)NCC(O)CO (stereo not given in full),-0.112 (inactive),1.61,25.4 (active),12.1 (active),1.87 (inactive),1.67 (inactive),-0.09,0.046 (inactive),0.497 (inactive),-0.796,0.347,-0.445,0.547,-1.9,-1.36,0.831,-0.699 (inactive),-0.399,-1.11,0.951 (inactive)
CC(C)CNC(=O)[C@@]1(C)c2ccccc2C(=O)N(C(C)C)[C@H]1c1ccc(CO)cc1,-0.144 (inactive),0.045,1.54 (inactive),0.344 (inactive),0.24 (inactive),-0.0642 (inactive),-0.53,-0.93 (inactive),0.227 (inactive),-0.85,-0.238,-0.511,-0.178,0.0151,-0.847,-0.372,-0.638 (inactive),0.809,-0.481,-0.0586 (inactive)
Cc1cc(C)c(C(O)C2C=CC3C(=O)NC(=O)C3N2Nc2ccccn2)c(C)c1 (stereo not given),-1.14 (inactive),0.469,1.02 (inactive),0.742 (inactive),-0.0209 (inactive),1.07 (inactive),-1.25,-1.49 (inactive),-1.33 (inactive),-2.12,-0.948,-0.397,0.359,0.22,0.066,-0.767,-0.363 (inactive),-0.188,-0.0615,-0.875 (inactive)
[N-]=[N+]=NCc1ccccc1C[C@]1(C(=O)N2CCOCC2)N=C(c2ccc(OCCCO)cc2)O[C@H]1c1ccccc1,1.07 (inactive),0.208,29.4 (active),24.2 (active),0.785 (inactive),1.5 (inactive),1.57,-1.95 (inactive),-0.399 (inactive),-1.32,-0.55,-0.0649,-1.56,-2.06,-4.4,-0.155,-0.296 (inactive),-1.16,-2.08,-0.832 (inactive)
